Bioassay records from PubChem.
Only some compounds are listed: those with a hit (about 1.1% of all), similar ones and a draw of the others.
MsrA act – bovine methionine sulfoxide reductase A activation; purified bovine MsrA, absorbance read-out; activation, % at 10.6 µM; 360,000 tested, 0.3% active; in the data active = activation above about 7.5%;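 note: 0% = vehicle and 100% = reference activator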
MsrA inhibitor – inhibitors of bovine MsrA | 360,000 tested, 0.75% active | purified bovine MsrA, absorbance read-out | inhibition, % at 15.5 µM;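 note: 0% = vehicle wells with enzyme and 100% = reference inhibitor wells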
PKA-R1A activ – PKA-R1A complex activation; 340,000 tested, 0.083% active; PKA-R1A dissociation, Cy5-IP20 fluorescence polarization; scaled: DMSO 0%, 113 µM cGMP 100%; activation, % at 11.4 µM; AID 504707;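 active = percent activation above the mean of all tested compounds plus 3 SD, cut at about 19% in these data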;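 note: higher means more PKAc released from R1A so a rise in polarization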
PKA-R2B activ – PKA-R2B complex activation | 340,000 tested, 0.079% active | P22694+P31323 | AID 504700 | activation, % at 11.4 µM | PKA-R2B holoenzyme dissociation, Cy5-IP20 fluorescence polarization; R2B truncated from residue 108, S112A mutant; 0% DMSO only, 100% 113 µM cGMP;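 active = activation above a cutoff set at the mean over all compounds plus 3 SD, cut at about 18% in these data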;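 note: higher means more holoenzyme dissociation and a rise in polarization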
Target sequence (P31323 whole entry, looked up, other chains not shown, the tested form may be a part): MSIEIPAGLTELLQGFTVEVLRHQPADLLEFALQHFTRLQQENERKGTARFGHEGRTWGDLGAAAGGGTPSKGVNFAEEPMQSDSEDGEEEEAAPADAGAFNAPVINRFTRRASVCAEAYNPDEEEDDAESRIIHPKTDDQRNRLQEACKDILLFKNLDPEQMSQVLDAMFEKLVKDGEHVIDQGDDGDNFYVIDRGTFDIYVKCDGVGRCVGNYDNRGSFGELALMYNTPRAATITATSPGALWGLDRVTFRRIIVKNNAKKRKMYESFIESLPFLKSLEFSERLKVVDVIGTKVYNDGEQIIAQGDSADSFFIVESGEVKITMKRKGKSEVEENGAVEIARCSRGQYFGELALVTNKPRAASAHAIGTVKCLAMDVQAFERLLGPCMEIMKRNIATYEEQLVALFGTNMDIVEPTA
MsrA conf – bovine MsrA inhibition, confirmed; purified bovine MsrA, absorbance read-out; shares compounds with MsrA inhibitor; 2,300 tested, 41% active; AID 651822; inhibition, % at 15.5 µM;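 note: coupled to thioredoxin reductase with NADPH and selenocystamine and DMSO as substrate; 0% = vehicle only and 100% = full effect of reference inhibitor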
* marks the source's active call; other numbers are inactive results; x = no result given. Cut-off read from the data, not from the text of the source, unless noted: active = inhibition above about 4.5%; inactive = the rest.

SMILES	MsrA act	MsrA inhibitor	PKA-R1A activ	PKA-R2B activ	MsrA conf
COc1ccc(C(=O)N/C(=C/c2cccs2)C(=O)NN)cc1OC	-2	0	-6	-8	x
Oc1ccc(/C=N/N=C/c2ccc(O)cc2)cc1	-12	5.3*	-8	-2	5.5*
CC(=O)N(C)c1ccc(N=Nc2c(C)[nH]n(C(N)=S)c2=O)cc1	-5	4	-5	-3	x
O=C1NC(Cc2ccc(O)cc2)c2nc3cc(Cl)ccc3c(=O)n2-c2cc3ccccc3cc21 (centres undefined)	-4	-1	-4	2	x
O=C(CSc1ccc(-c2nc3ccccc3[nH]2)cn1)Nc1ccc(S(=O)(=O)N2CCCC2)cc1	-4	3	-2	-4	x
O=C1CN(C(=O)/C=C/c2cc(Br)ccc2F)CCN1	0	0	-6	-10	x
O=C(Nc1cccc(C(=O)O)c1)/C(=C\c1ccc2c(c1)OCO2)NC(=O)c1ccccc1Cl	-3	5.5*	7	6	3
CCCN(C)C[C@H]1Oc2ncc(Br)cc2C(=O)N([C@@H](C)CO)C[C@@H]1C	-5	2	2	-4	x
Nc1ncc([N+](=O)[O-])cc1Br	-11	5.4*	-20	-8	2
CCNC(=O)COC(=O)c1cc(C)n(-c2ccccc2)c1C	-2	0	-8	-7	x
Cc1cc(C)c[n+](-c2[nH]c(=O)sc2/C=N/NC([S-])=Nc2ccccc2)c1	-3	4.9*	3	-1	6.2*
COc1ccc(S(=O)(=O)N2CCCC2CNC(=O)C(=O)Nc2ccc(F)cc2)cc1 (centres undefined)	-2	-1	-9	-16	x
Cc1nc(/N=C\c2ccc(N(C)C)cc2)sc1C	-2	5.8*	10	-2	3
CC(=O)Nc1ccc(N(C(=O)CNC(=O)c2cccs2)C(C(=O)NC(C)(C)C)c2ccccc2)cc1 (centres undefined)	-3	0	-3	-3	x
CCOC(=O)C(=O)N(C)c1c(CC)nc2c(OCc3cccc(Cl)c3)cccn12	2	0	x	x	x
COCc1cc(Sc2ccc(Cl)cc2)nc(-c2ccccc2)n1	-3	0	13	4	x
CSc1ccc(/C=N/Nc2nc(C)cc(=O)[nH]2)cc1	-5	4.9*	-5	0	4
COc1ccc2c(c1)[C@@]1(OCCC=C[C@H]1C)C(=O)N2CC1CC1	x	-1	x	x	x
COc1ccc(/C=N/Nc2nonc2N)cc1	-5	2	0	-2	x
CCOC(=O)c1[nH]c2ccc(OC)cc2c1NC(=O)/C=C/c1ccc2c(c1)OCO2	-4	-1	4	2	x
CN(CC(=O)Nc1ccc(N2CCOCC2)cc1)C(=O)Cc1ccccc1	-2	5.3*	7	5	0
CC1(C)CC(N2CCN(c3ccccc3)CC2)=CC(=[N+]2CCCC2)C1	-5	5.5*	-9	-3	5.0*
NC(=O)c1ncn([C@@H]2O[C@H](C(=O)N3CCCN(Cc4ccccc4F)CC3)[C@@H](O)[C@H]2O)n1	x	-1	x	x	x
CN(C)S(=O)(=O)n1cc(/C=C(\NC(=O)c2ccccc2F)C(=O)NCCN2CCOCC2)c2ccccc21	-6	1	6	-2	x
CN(C)N=Nc1nc[nH]c1C(N)=O	-2	2	2	-5	x
SMILES	MsrA act	MsrA inhibitor	PKA-R1A activ	PKA-R2B activ	MsrA conf
COC(=O)N1C[C@H](O)[C@H](O)C[C@@H]1c1ccccc1Br	x	-1	x	x	x
Cc1c(C=N)c(O)n(C)c(=O)c1C#N	-6	5.2*	4	2	6.6*
CC(=O)c1ccc(N2CCN(C(=O)C(=O)c3cn(CC(=O)N4CCOCC4)c4ccccc34)CC2)cc1	-5	6.8*	-4	-12	5.6*
O=C1c2[nH]nc(-c3ccccc3)c2C(c2ccc(F)cc2)N1Cc1ccccc1 (centres undefined)	x	0	x	x	x
CCn1c(C)nc2cc(C(=O)N/N=C/c3ccc(OC)c(O)c3)ccc21	-6	7.5*	-7	-9	4.7*
O=C(NNC(=O)C1CC1)c1cc2cc3ccccc3nc2s1	-4	4.9*	-10	-16	2
CCS(=O)(=O)c1nn2c(N)c(/C=C3/C=CC(=O)C(OC)=C3)c(=O)nc2s1	-1	4.7*	9	-7	3
CC1(C)CC(=O)c2sc(NS(=O)(=O)Cc3ccccc3)nc2C1	-8	5.3*	-6	-5	3
CNc1nc(N)c([N+](=O)[O-])c(NCCO)n1	-6	5.0*	-9	0	4
Cc1cc(C)n2nc(C(F)(F)F)c(-c3ccccc3)c2n1	-1	4.8*	1	-8	0
Cc1c(NC(=S)N/N=C/c2cc([N+](=O)[O-])ccc2O)c(=O)n(-c2ccccc2)n1C	-6	3	-1	4	x
COc1ccc(S(=O)(=O)Nc2cccc3ccc(O)cc23)cc1	-9	-1	6	-4	x
COCCNC(=O)c1cc2cc3ccc(OC)cc3nc2o1	-5	4.8*	-9	-8	4
Cc1ccc(C(=O)N/N=C/c2ccc(-c3ccc(Br)cc3[N+](=O)[O-])o2)o1	-1	1	-9	11	x
COc1cc(OC)c(/C=N/NC(N)=S)cc1Br	-3	5.3*	-8	5	4
CCOC(=O)c1c(C)nc2c(c1-c1cc(OC)ccc1OC)C(=O)c1ccccc1-2	-5	0	-2	2	x
Cc1ccc(NC(=O)Cn2cccc2C2=NC(c3ccccc3)CO2)cc1C (centres undefined)	0	43*	4	-7	0
O=C(Nc1scc(-c2ccccc2)c1C(=O)O)c1ccccc1Cl	-2	0	-3	-5	x
CC1(C(=O)NS(=O)(=O)c2ccc3ccccc3c2)CCN1C(=O)Cc1ccc(-c2ccccc2)cc1 (centres undefined)	-2	-1	x	x	x
COc1cccc(S(=O)(=O)N(C)C[C@@H]2Oc3ncc(Br)cc3C(=O)N([C@H](C)CO)C[C@@H]2C)c1	x	0	x	x	x
CCc1ccccc1OCC(=O)Nc1cccc(S(=O)(=O)NC2=NCCC2)c1	-3	0	-3	-5	x
CC1CC(C)C[N+](=C2C=C(N3CCCC3)CC(C)(C)C2)C1 (centres undefined)	-10	5.8*	16	3	4
CN(C)c1ccc(/C=N/NC(=O)CNC(=O)/C=C/c2ccco2)cc1	-7	6.7*	1	-2	7.1*
CN(C)c1ccc(/C=N/NC(=O)CNC(=O)c2ccc3c(c2)OCCO3)cc1	-10	5.1*	-1	-13	5.1*
O=C(Nc1ccc2[nH]c(=S)sc2c1)c1ccccc1	0	5.1*	-13	6	2
COc1cc(/C=N/Nc2ccc(C(=O)O)cc2)ccc1O	-6	7.1*	-2	1	5.1*
